Only a selection was taken, and the strongest signals are over-represented in it overall.
Assays:
Assay in all cases: glycan array binding signal (z-score within array); higher = stronger binding
Settings in all cases: glycan notation: IUPAC condensed, linker removed
Fuc(a1-2)Gal = target: Fuc(a1-2)Gal
Summary of the method: (§1)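 The binding signal is a Z-score computed within each array and averaged over linkers. Arrays of the same protein sequence at different concentrations or buffers were also averaged together. Data originate from 3228 arrays in the Consortium for Functional Glycomics database, kept only where the protein sequence was available.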

[1] = target: Fuc(a1-2)Gal(b1-4)[Fuc(a1-3)]GlcNAc
Summary of the method: as §1

[2] = target: Fuc(a1-2)Gal(b1-4)[Fuc(a1-3)]GlcNAc(b1-2)Man(a1-3)[Fuc(a1-2)Gal(b1-4)[Fuc(a1-3)]GlcNAc(b1-2)Man(a1-6)]Man(b1-4)GlcNAc(b1-4)[Fuc(a1-6)]GlcNAc
Summary of the method: as §1

Fuc(a1-2)[Gal(a1-3)]Gal = target: Fuc(a1-2)[Gal(a1-3)]Gal
Summary of the method: as §1

[3] = target: Fuc(a1-2)[Gal(a1-3)]Gal(b1-4)[Fuc(a1-3)]GlcNAc(b1-3)GalNAc
Summary of the method: as §1

[4] = target: Fuc(a1-2)[GalNAc(a1-3)]Gal(b1-3)GalNAc(b1-3)Gal(a1-4)Gal(b1-4)Glc
Summary of the method: as §1

Fuc(a1-3)GlcNAc = target: Fuc(a1-3)GlcNAc
Summary of the method: as §1

[5] = target: Fuc(a1-3)[Gal(b1-4)]GlcNAc(b1-3)Gal(b1-4)[Fuc(a1-3)]GlcNAc
Summary of the method: as §1

[6] = target: Fuc(a1-3)[Gal(b1-4)]GlcNAc(b1-6)GalNAc
Summary of the method: as §1

[7] = target: Fuc(a1-3)[Gal(b1-4)]GlcNAc6S
Summary of the method: as §1

[8] = target: Fuc(a1-3)[Gal3S(b1-4)]GlcNAc6S
Summary of the method: as §1

[9] = target: Gal(b1-3)GalNAc(a1-3)[Fuc(a1-2)]Gal(b1-4)Glc
Summary of the method: as §1

[10] = target: Gal(b1-3)GlcNAc(b1-3)Gal(b1-4)GlcNAc(b1-6)[Gal(b1-3)GlcNAc(b1-3)]Gal(b1-4)Glc
Summary of the method: as §1

[11] = target: Gal(b1-3)[Neu5Ac(a2-6)]GalNAc
Summary of the method: as §1

Gal(b1-4)GlcNAc = target: Gal(b1-4)GlcNAc
Summary of the method: as §1

[12] = target: Gal(b1-4)GlcNAc(b1-2)Man(a1-3)[Gal(b1-4)GlcNAc(b1-2)Man(a1-6)][Gal(b1-4)GlcNAc(b1-4)]Man(b1-4)GlcNAc(b1-4)[Fuc(a1-6)]GlcNAc
Summary of the method: as §1

[13] = target: Gal(b1-4)GlcNAc(b1-2)Man(a1-6)Man(b1-4)GlcNAc(b1-4)GlcNAc
Summary of the method: as §1

[14] = target: Gal(b1-4)GlcNAc(b1-3)Gal(b1-4)GlcNAc(b1-3)GalNAc
Summary of the method: as §1

Gal(b1-4)GlcNAc6P = target: Gal(b1-4)GlcNAc6P
Summary of the method: as §1

Gal4S(b1-4)GlcNAc = target: Gal4S(b1-4)GlcNAc
Summary of the method: as §1

[15] = target: GlcNAc(b1-3)Gal(b1-4)GlcNAc(b1-2)Man(a1-3)[GlcNAc(b1-3)Gal(b1-4)GlcNAc(b1-2)Man(a1-6)]Man(b1-4)GlcNAc(b1-4)GlcNAc
Summary of the method: as §1

GlcNAc(b1-3)GalNAc = target: GlcNAc(b1-3)GalNAc
Summary of the method: as §1

[16] = target: GlcNAc(b1-3)[GlcNAc(b1-6)]Gal(b1-4)GlcNAc
Summary of the method: as §1

[17] = target: GlcNAc(b1-4)Gal(b1-4)GlcNAc
Summary of the method: as §1

[18] = target: GlcNAc(b1-4)[GlcNAc(b1-6)]GalNAc
Summary of the method: as §1

[19] = target: GlcNAc(b1-6)Gal(b1-4)GlcNAc
Summary of the method: as §1

[20] = target: Man(a1-2)Man(a1-3)[Man(a1-2)Man(a1-6)]Man(a1-6)[Man(a1-2)Man(a1-2)Man(a1-3)]Man
Summary of the method: as §1

[21] = target: Man(a1-3)[Man(a1-6)]Man(a1-6)[Man(a1-3)]Man(b1-4)GlcNAc(b1-4)GlcNAc
Summary of the method: as §1

[22] = target: Neu5Ac(a2-3)Gal(b1-3)GalNAc6S
Summary of the method: as §1

[23] = target: Neu5Ac(a2-3)Gal(b1-3)GlcNAc(b1-6)GalNAc
Summary of the method: as §1

B1: Siglec-9 (Homo sapiens), Q9Y336 (protein)
chain: MLLLLLPLLWGRERAEGQTSKLLTMQSSVTVQEGLCVHVPCSFSYPSHGWIYPGPVVHGYWFREGANTDQDAPVATNNPARAVWEETRDRFHLLGDPHTKNCTLSIRDARRSDAGRYFFRMEKGSIKWNYKHHRLSVNVTALTHRPNILIPGTLESGCPQNLTCSVPWACEQGTPPMISWIGTSVSPLDPSTTRSSVLTLIPQPQDHGTSLTCQVTFPGASVTTNKTVHLNVSYPPQNLTMTVFQGDGTVSTVLGNGSSLSLPEGQSLRLVCAVDAVDSNPPARLSLSWRGLTLCPSQPSNPGVLELPWVHLRDAAEFTCRAQNPLGSQQVYLNVSLQSKATSGVTQGVVGGAGATALVFLSFCVIFVVVRSCRKKSARPAAGVGDTGIEDANAVRGSASQGPLTEPWAEDSPPDQPPPASARSSVGEGELQYASLSFQMVKPWDSRGQEATDTEYSEIKIHR
glycan array binding signal (z-score) (Fuc(a1-2)Gal): -0.211
glycan array binding signal (z-score) [1]: -0.153
glycan array binding signal (z-score) [2]: -0.277
glycan array binding signal (z-score) (Fuc(a1-2)[Gal(a1-3)]Gal): -0.193
glycan array binding signal (z-score) [3]: -0.269
glycan array binding signal (z-score) [4]: -0.125
glycan array binding signal (z-score) (Fuc(a1-3)GlcNAc): -0.293
glycan array binding signal (z-score) [5]: 0.166
glycan array binding signal (z-score) [6]: -0.063
glycan array binding signal (z-score) [7]: 3.1
glycan array binding signal (z-score) [8]: -0.041
glycan array binding signal (z-score) [9]: -0.434
glycan array binding signal (z-score) [10]: -0.039
glycan array binding signal (z-score) [11]: -0.173
glycan array binding signal (z-score) (Gal(b1-4)GlcNAc): -0.244
glycan array binding signal (z-score) [12]: -0.418
glycan array binding signal (z-score) [13]: -0.333
glycan array binding signal (z-score) [14]: -0.054
glycan array binding signal (z-score) (Gal(b1-4)GlcNAc6P): -0.074
glycan array binding signal (z-score) (Gal4S(b1-4)GlcNAc): -0.304
glycan array binding signal (z-score) [15]: -0.042
glycan array binding signal (z-score) (GlcNAc(b1-3)GalNAc): -0.152
glycan array binding signal (z-score) [16]: -0.322
glycan array binding signal (z-score) [17]: 0.012
glycan array binding signal (z-score) [18]: -0.132
glycan array binding signal (z-score) [19]: -0.081
glycan array binding signal (z-score) [20]: -0.055
glycan array binding signal (z-score) [21]: -0.007
glycan array binding signal (z-score) [22]: 1.05
glycan array binding signal (z-score) [23]: 0.961

Source: the supplement of paper PMC8728848
